Source: PubChem BioAssay (National Center for Advancing Translational Sciences (NCATS))
IL1B secr inh: blocks inflammasome-driven IL-1 beta release; THP-1 LPS/ATP IL-1B secretion, AlphaLISA, 16 h; active compounds read low; activity change, % at 57.5 µM; hit rate 4.7% among 360,000; AID 743279; in the data active = activity change below about -50%; inconclusive = mostly about -30% to -49%; also: % is scaled to controls: 0 for no effect and ±100 for the full control effect
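Secreted IL-1B measured by AlphaLISA bead assay after 16 h compound exposure of THP-1 cells; compounds (final up to 57.5 uM) added 1 h before LPS (250 ng/mL) and ATP (1.25 mM) stimulation; lower signal means less secretion.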
TDP1 inh: TDP1 (human) enzyme inhibition; recombinant TDP1, AlphaScreen DNA substrate cleavage; Q9NUW8; Potency, µM (highest dose often 130 µM), for the others: top-dose activity change, negative = inhibition, hits mostly inhibitors; hit rate 0.28% among 350,000; also: potency is read from the fitted curve at half-maximal effect; % is scaled to controls: 0 for no effect and ±100 for the full control effect; nearly all actives have a fitted effect of over 40% in size
Target sequence (Q9NUW8 whole entry, looked up): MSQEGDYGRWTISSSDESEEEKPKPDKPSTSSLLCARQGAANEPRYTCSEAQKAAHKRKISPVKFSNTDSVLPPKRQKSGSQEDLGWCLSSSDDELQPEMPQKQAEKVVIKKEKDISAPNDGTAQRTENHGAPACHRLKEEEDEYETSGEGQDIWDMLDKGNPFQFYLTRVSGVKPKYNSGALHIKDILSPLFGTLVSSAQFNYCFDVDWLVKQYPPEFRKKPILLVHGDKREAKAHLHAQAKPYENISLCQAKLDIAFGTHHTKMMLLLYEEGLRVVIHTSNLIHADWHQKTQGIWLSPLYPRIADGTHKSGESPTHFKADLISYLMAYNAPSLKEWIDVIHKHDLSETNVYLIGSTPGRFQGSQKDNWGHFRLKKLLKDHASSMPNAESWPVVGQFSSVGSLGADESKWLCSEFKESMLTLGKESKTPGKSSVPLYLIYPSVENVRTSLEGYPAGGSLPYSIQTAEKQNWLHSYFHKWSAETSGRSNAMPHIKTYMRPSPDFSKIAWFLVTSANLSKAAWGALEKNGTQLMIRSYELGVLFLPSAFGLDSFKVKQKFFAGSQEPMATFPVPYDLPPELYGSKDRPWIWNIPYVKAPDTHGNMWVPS
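Enzyme-compound mixtures sat 15 min at room temperature, followed by a 5 min reaction with 15 nM final substrate and 10 min with AlphaScreen beads. Recombinant human Tdp1 was used at 1 nM final.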
HepG2 tox: counter-screen for TGF-b inhibitors: cytotoxicity in HepG2 cells | HepG2 CAGA-GFP viability, ATP luminescence, 18 h | hit rate 0.76% among 410,000 | Potency, µM (doses to about 46.1 µM), for inactives: at the highest dose activity change, negative = cytotoxicity, usual class: cytotoxic; also: potency is read from the fitted curve at half-maximal effect
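HepG2 CAGA-GFP cells (1000/well, DMEM with 1% FBS) received compound, then TGF-beta at 500 pg/mL final, and were incubated 18 hours at 37 degrees C. Viability was read by CellTiter-Glo luminescence. Media-only wells were set as complete cell-killing and DMSO as no toxicity.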
TGFb SMAD3 inh: inhibitors of TGF-b signaling | HepG2 CAGA-GFP TGF-b/SMAD3 reporter, GFP fluorescence, 18 h; TGF-beta stimulated, 500 pg/mL final | Potency, µM (doses to about 46.1 µM), for inactives: top-dose activity, negative = inhibition, usual class: inhibitors | hit rate 1.2% among 410,000; also: potency is read from the fitted curve at half-maximal effect; % is scaled to controls: 0 for no effect and ±100 for the full control effect; nearly all actives have a fitted effect of over 65% in size
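Smad-responsive CAGA-GFP expression was quantified in HEPG2 cells exposed to compounds and 500 pg/mL final TGF-beta for 18 h at 37 degrees C; unstimulated wells defined full inhibition.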
TDP1 cell CPT: growth inhibition of DT40 Tdp1-/-;hTDP1 cells with camptothecin (screen for TDP1 inhibitors) | Potency, µM (highest dose often 46.2 µM), for inactives: at the top dose activity change, negative = growth inhibition, actives largely listed as inhibitors | AID 686979 | chicken DT40 Tdp1-/-;hTDP1 cells + 20 nM CPT, ATP luminescence, 48 h | hit rate 12% among 420,000; also: potency is read from the fitted curve at half-maximal effect; % is scaled to controls: 0 for no effect and ±100 for the full control effect; nearly all actives have a fitted effect of over 55% in size
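Chicken DT40 Tdp1-/- cells stably complemented with human TDP1 were seeded at 400 cells/well in medium containing 20 nM camptothecin, exposed to pin-transferred compounds, and grown at 37 °C for at least 48 hr. Viability was read as ATP luminescence.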
TDP1 cell noCPT: qHTS for Inhibitors of human tyrosyl-DNA phosphodiesterase 1 (TDP1): qHTS in cells in absence of CPT | Potency, µM (series often up to 46.2 µM), for inactives: at the top dose activity change, negative = growth inhibition, hits mostly inhibitors | DT40 Tdp1-/- hTDP1 cells, no CPT, ATP luminescence, 48 h | AID 686978, 2013 | hit rate 15% among 420,000; also: potency is read from the fitted curve at half-maximal effect; % is scaled to controls: 0 for no effect and ±100 for the full control effect; nearly all actives have a fitted effect of over 55% in size
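A cellular qHTS used chicken DT40 cells lacking endogenous Tdp1 but carrying stably transfected human TDP1. Compounds were applied without camptothecin, and cell growth kinetics were judged by ATP-dependent luminescence after ≥48 hr.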
* hit, by the source's call; u = inconclusive; x = not tested or not shown; ! = a repeat was not active; [ ] = dose if it differs, or a comment. Hits are enriched below; roughly 19% of the tested compounds scored in any of these assays. Unless noted, calls follow the shape of the dose curve; as a rule, active = well fitted curve in the direction sought with a large enough effect; inconclusive = small, poorly fitted or top-dose-only effect, or another doubt; inactive = no such curve, though single readings can be large; an effect the other way counts as inactive or inconclusive.

SMILES	IL1B secr inh	TDP1 inh	HepG2 tox	TGFb SMAD3 inh	TDP1 cell CPT	TDP1 cell noCPT
CCc1cccc(C)c1NC(=O)c1cc(S(=O)(=O)N(C)Cc2ccccc2)ccc1F	x	5%	-25%	u	29µM*	8.2µM*
COc1ccc(N2CCN(C(c3ccc(F)cc3)c3sc4nc(-c5ccco5)nn4c3O)CC2)cc1 (centres undefined)	x	5%	-3%	u	6%	u
CC1CCN(S(=O)(=O)c2cc(C(=O)Nc3ccc(Br)cc3F)n(C)c2)CC1	x	2%	-30%	11µM*	u	u
COc1ccccc1N(CC(=O)N/N=C/c1ccc(OCC(=O)NCc2ccco2)cc1)S(=O)(=O)c1ccc(C)cc1	-13	7%	5%	10%	u	13µM*
CCOC(=O)/C=C/S(=O)(=O)c1ccc(NC(C)=O)cc1	-95*	2%	2µM*	u	1.3µM*	2.1µM*
Nc1c(C(=O)Nc2ccccc2)sc2nc(N3CCOCC3)c3c(c12)CCCC3	-18	x	1%	2%	u	9.2µM*
CCCCN(CCCNC(=O)CN1N=C(c2ccccc2)CCC1=O)c1ccccc1	x	5%	-22%	u	u	u
CCOc1ccc(C(=O)CCC(=O)NNC(=O)CCN2CCN(c3ccccc3)CC2)cc1	5	2%	0%	1%	-13%	-4%
O=C(c1cccs1)N1CCN(S(=O)(=O)c2ccccc2)CC1	15	3%	-23%	-2%	-15%	1%
CC(Cc1ccccc1)C(=O)Nc1ccc(Br)cc1 (centres undefined)	-4	0%	-2%	20%	11%	-2%
COC(=O)c1cc(-c2ccc(S(=O)(=O)N3CCCC3)cc2)c(C(F)(F)F)s1	3	-6%	-30%	9%	10%	u
COc1ccc(N2CCN(C(=O)c3sc4nc5n(c(=O)c4c3C)CCC5)CC2)cc1	x	0%	-40%	-10%	u	23µM*
N#Cc1cccnc1N1CCN(C(=O)c2ccco2)CC1	0	x	-40%	11%	-14%	-15%
Cc1ccc(Cl)cc1N1CCN(C(=O)c2cc3c(=O)n(C)c4ccccc4c3s2)CC1	x	2%	2%	-5%	8%	2%
Cc1cccc(N/N=C/c2ccc(C)s2)c1	6	x	-5%	-12%	29µM*	u
COc1ccc(CCN2C(=O)c3ccccc3NC2c2cc(Cl)c(O)c(OC)c2)cc1 (centres undefined)	29	-3%	3%	7%	4.6µM*	4.1µM*
CC(=O)Nc1ccc(NC(=O)Nc2cccc(Cl)c2)cc1	-2	x	2%	-2%	-27%	-8%
Cc1ccc(NC(=O)c2nc[nH]c2C(=O)N2CCc3ccccc3C2)cc1	1	0%	-2%	9%	-25%	-25%
OC[C@@H]1CN(Cc2ccc(Cl)cc2)C[C@H](n2cnc3c(NC4CCC4)ncnc32)O1	-85*	x	-9%	5%	u	u
O=C(c1cnn2c(C(F)(F)F)cc(-c3cccs3)nc12)N1CCN(C(c2ccccc2)c2ccccc2)CC1	-29	0%	4%	20%	9.2µM*	13µM*
O=C(N/N=C/c1ccccn1)c1ccc(Br)o1	5	4%	-25%	u	u	u
COc1cccc(C2CC(=O)Nc3cc(OC)c(OC)c(OC)c32)c1OC(C)C (centres undefined)	x	0%	-29%	-2%	u	u
